About 79,000 compounds went through this panel and 15% of them were active in at least one assay; those are over-represented in the sample as a whole. Unmarked numbers belong to inactive results. Activity calls are given as the source filed them. Rule as the data show it: active = growth inhibition above about 70%; inactive = the rest.
Assay: NCI Yeast Anticancer Drug Screen. Data for the mlh1 rad18 strain (AID 175)
Conditions: S. cerevisiae mlh1 rad18 strain growth inhibition; at 50.0 µM; stronger effect = higher value
Procedure, shortened: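 Cells of a genetically altered yeast strain, deficient in DNA damage repair, were treated with compound. Their growth was then compared with that of vehicle-treated cultures to give inhibition.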

SMILES	growth inhibition
COc1ccc(N)cc1OC	-5.4%
N.N.N.N.N.O=C([O-])C(=O)[O-].[Co+3].[O-][Cl+3]([O-])([O-])O.[O-][Cl+3]([O-])([O-])[O-]	-12.7%
COc1ccc2c(c1)CCC1C2CCC2(C)C1CCC21CCNP(=O)(N(CCCl)CCCl)O1 (stereo not given)	38.7%
NC(=O)CI	17.1%
COc1cc(/C=C2\C(O)C3CCN2CC3)cc(OC)c1OC (stereo not given)	-6.8%
FC(F)(F)[S-].FC(F)(F)[S-].[C-]#[O+].[C-]#[O+].[C-]#[O+].[C-]#[O+].[C-]#[O+].[C-]#[O+].[C-]#[O+].[C-]#[O+].[Mn].[Mn]	99.3% (active)
O=C(COc1ccc(Cl)c(Cl)c1)Nc1ccccc1S(=O)(=O)F	21.4%
CN1CC[CH2][Sn]([Cl])([Cl])[CH2]CC1	13%
CN(C)C1OCCO1	-3.35%
CN(C)c1ccc(N=Nc2ccc([As](=O)(O)O)cc2)cc1	-0.4%
CCN1C(=O)C(C)C(=O)N(C)C1=O (stereo not given)	1.8%
COc1cc2c(cc1OC)[C@@H]1C(=O)c3ccc4c(c3O[C@@H]1CO2)C[C@H](C(C)C)O4	7.2%
C=CCOCC1CO1 (stereo not given)	15.8%
CCN(CC)CC#N	-0.7%
CC1(C)N=C(N)N=C(N)N1c1ccc(OCCOc2ccc(S(=O)(=O)F)cc2)cc1	-18.4%
NNC(N)=NCCCC(N)C(=O)O (stereo not given)	-16.6%
C1CC[N-]CC1.C1CC[N-]CC1.[Cl][Pt+2]([Cl])([Cl])[Cl]	-18.8%
O=C(CCN1CC=C(c2ccccc2)CC1)c1ccc(F)cc1	92.3% (active)
C/C(CCl)=N/NC1=NC(C)(CCC2(C)N=C(N/N=C(/C)CCl)SP2(=O)NC23CC4CC(CC(C4)C2)C3)P(=O)(NC23CC4CC(CC(C4)C2)C3)S1 (stereo not given)	-28.8%
N/C(=N\NS(=O)(=O)c1ccccc1)N[N+](=O)[O-]	7.25%

SMILES	growth inhibition
Nc1nc(CC(N)C(=O)O)c[se]1 (stereo not given)	11%
Cc1ccc([Se][Se]c2ccc(C)cc2)cc1	43%
CCCOC(=O)c1ccccc1N	-19.4%
O=c1[nH]c2ccccc2c(=O)n1-c1ccco1	-1.65%
CO[C@H]1C[C@H](O[C@H]2CC[C@@]3(C)[C@H](CC[C@@H]4[C@@H]3CC[C@]3(C)[C@@H](C5=CC(=O)OC5)CC[C@]43O)C2)O[C@H](C)[C@H]1O	-49%
O=C(O)C(CP(=O)(O)O)=C(Cl)Cl	-9.75%
Nc1ccc([As](=O)(O)O)cc1C(=O)O	-2.3%
ClCCN(CCCl)c1cc(Cl)ccc1Oc1ccccc1	-1.55%
O=c1c(O)c(-c2ccccc2)oc2ccccc12	34.8%
O=C(Nc1c(O)[nH]c(=S)[nH]c1=O)c1ccccn1	-8.3%
CCN1CCOC(CC)(c2cc(Cl)cc(Cl)c2Cl)C1 (stereo not given)	20.4%
NC(N)=N/N=C/c1ccc(Cl)c(Cl)c1	21.4%
COc1cc(/C=C(\C)[N+](=O)[O-])cc(OC)c1	86.3% (active)
CCOc1cc(CCNC)c2c(ccc3ccc(OC)c(O)c32)c1OC	-36.8%
Oc1cc(N2CC2)c(O)cc1N1CC1	11.4%
O=C1NC(=S)NC(=O)C1=Cc1ccco1	-19.6%
PCc1ccccc1.[Cl][Hg][Cl]	12.6%
O=C(Cl)OC1CS(=O)(=O)CC1O (stereo not given)	0.25%
BrCCCBr	21.3%
CN1CCN(C)C12C=c1ccccc1=CC21CC1	-8.15%

— PubChem BioAssay (NCI)
